Results filed as inconclusive are left out. Active and inactive are the calls of the source. The call rests on the fitted dose curve; in most records, active means well fitted activation curve with a large enough effect in the repeat runs; inconclusive means weak or mixed curves; inactive means flat fitted curve, though single readings scatter.
Experiment: A CellTox Green Cytotoxicity Assay to monitor cytotoxicity in HEK293 cells - 32 hour (AID 1224881); further: nearly all actives have a fitted effect of over 40% in size
Settings: CellTox Green fluorescence; series mostly up to 76.8 µM
From the text: National Center for Advancing Translational Sciences [NCATS]
NIH Chemical Genomics Center [NCGC]
U.S. Environmental Protection Agency [EPA]
National Institutes of Environmental Health Sciences [NIEHS]
National Toxicology Program [NTP]
Cell-based models are critical for drug discovery. Determining the natural cytotoxic effects resulting from test compounds is an essential research activity. A CellTox Green Cytotoxicity Assay to monitor cytotoxicity in real time of continues cell culture during 40 hours of the compound treatment was used to screen Tox21 10K library compounds in Hek293 cells. CellTox Green Cytotoxicity Assay is a nonlytic, homogeneous, biofluorescent method to measure cytotoxicity in cell culture after experimental manipulation. The assay system uses a proprietary asymmetric cyanine dye that is excluded from viable cells but preferentially stains the dead cell's DNA. […] Viable cells produce no appreciable increases in fluorescence. Therefore, the fluorescence signal produced by the binding interaction with dead cell DNA is proportional to cytotoxicity.
The mixture of Hek293 cell suspension and reagents were dispensed at 600cells/6 ul/well in 1536-well tissue culture treated black solid bottom plates using a Multidrop dispenser. After the assay plates were incubated at a 37 C/5% CO2 incubator for 5 hours, 23 nL of compounds dissolved in DMSO, positive and negative controls was transferred to the assay plate by a pintool work station. The plates were incubated at 37 C for 40 hours. The fluorescence intensity were measured at 0h, 8h, 16h, 24h, 32h and 40h time points using ViewLux plate reader during compound treatment.
On the % scale 0 is the no-effect control and ±100 the full control effect.

**Q.** Which cytotoxicity increase does the source give for `CC(C)C[C@@H](N)C(=O)O` here?
**A.** -1.55% [at 15.8 µM] (inactive)

**Q.** For `C[C@@H]1C[C@H]2[C@@H]3C[C@H](F)C4=CC(=O)C(Cl)=C[C@]4(C)[C@@]3(F)[C@@H](O)C[C@]2(C)[C@@]1(O)C(=O)CO`, which outcome is on record?
**A.** inactive

**Q.** Which outcome does the source give for `O=C(O)CNC(=O)c1ccccc1` here?
**A.** inactive

**Q.** For `CC1OC1C1CCC2(C)OC2C1` (stereo not given), which outcome is on record?
**A.** inactive

**Q.** With `CC(CC=O)CC(C)(C)C` (stereo not given) as the molecule, how does the outcome read?
**A.** inactive

**Q.** Which outcome does the source give for `C=CCCC(=O)O` here?
**A.** inactive

**Q.** Which outcome does the source give for `COCCOCC(OC)OC` here?
**A.** inactive

**Q.** With `CC(C#N)(CCC(=O)O)N=NC(C)(C#N)CCC(=O)O` (stereo not given) as the molecule, how does the outcome read?
**A.** inactive

**Q.** For `Clc1cc(Cl)cc(Cl)c1`, which outcome is on record?
**A.** inactive

**Q.** With `CC(=O)OCC(=O)[C@@]1(O)[C@H](C)C[C@H]2[C@@H]3CCC4=CC(=O)C=C[C@]4(C)[C@@]3(F)[C@@H](O)C[C@@]21C` as the molecule, how does the outcome read?
**A.** inactive

**Q.** Which outcome does the source give for `CC(C)[C@H]1CC[C@@H](C)CC1=O` here?
**A.** inactive

**Q.** For `C[C@H]1[C@H](NC(=O)/C(=N/OC(C)(C)C(=O)O)c2csc(N)n2)C(=O)N1S(=O)(=O)O` (stereo in doubt), which outcome is on record?
**A.** inactive

**Q.** For `CCC1C(=O)OCC1Cc1cncn1C` (stereo not given), which outcome is on record?
**A.** inactive

**Q.** Which outcome does the source give for `CC(C)=CCC/C(C)=C/C#N` here?
**A.** inactive

**Q.** Which outcome does the source give for `Cc1cccc(C)c1NC(=O)CC12CCCN1CCC2` here?
**A.** inactive

**Q.** For `CC(C)(N)C#N`, which outcome is on record?
**A.** inactive

**Q.** Which outcome does the source give for `CCN1CCOCC1` here?
**A.** inactive

**Q.** For `CCN[C@H]1C[C@H](C)S(=O)(=O)c2sc(S(N)(=O)=O)cc21`, which outcome is on record?
**A.** inactive

**Q.** With `C=CN1CCCCCC1=O` as the molecule, how does the outcome read?
**A.** inactive

**Q.** For `CC(=O)c1ccccc1[N+](=O)[O-]`, which outcome is on record?
**A.** inactive

**Q.** For `c1coc(CNc2ncnc3nc[nH]c23)c1`, which outcome is on record?
**A.** inactive

**Q.** With `CO[C@@]1(NC(=O)C(C(=O)O)c2ccc(O)cc2)C(=O)N2C(C(=O)O)=C(CSc3nnnn3C)CO[C@@H]21` (stereo not given in full) as the molecule, how does the outcome read?
**A.** inactive

**Q.** Which outcome does the source give for `CCCn1cc[n+](C)c1C` here?
**A.** inactive

**Q.** With `CO[C@@]1(NC(=O)CSC[C@@H](N)C(=O)O)C(=O)N2C(C(=O)O)=C(CSc3nnnn3C)CS[C@@H]21` as the molecule, how does the outcome read?
**A.** inactive

**Q.** With `CC(C)c1ccc2ncccc2c1` as the molecule, how does the outcome read?
**A.** inactive

**Q.** For `Clc1cc(Cl)c(Cl)nc1Cl`, which outcome is on record?
**A.** inactive

**Q.** For `CC(C)(C)c1ccc(-c2ccc(C(C)(C)C)cc2)cc1`, which outcome is on record?
**A.** inactive

**Q.** For `OCCc1ccccn1`, which outcome is on record?
**A.** inactive

**Q.** Which outcome does the source give for `Nc1ccn([C@@H]2O[C@H](CO)[C@@H](O)C2(F)F)c(=O)n1` here?
**A.** inactive

**Q.** Which outcome does the source give for `COc1c(N2CCNC(C)C2)c(F)cc2c(=O)c(C(=O)O)cn(C3CC3)c12` (stereo not given) here?
**A.** inactive

**Q.** For `C1CCC2(CCCCO2)OC1`, which outcome is on record?
**A.** inactive

**Q.** With `NC(=O)NC1N=C([O][Al])NC1=O` (stereo not given) as the molecule, how does the outcome read?
**A.** inactive

**Q.** For `CC1=CCC(O)(C(C)C)CC1` (stereo not given), which outcome is on record?
**A.** inactive

**Q.** For `CC1=NN(c2cc(S(=O)(=O)O)ccc2Cl)C(=O)C1N=Nc1ccccc1` (stereo not given), which outcome is on record?
**A.** inactive

**Q.** For `CCOC(=O)c1ccccc1`, which outcome is on record?
**A.** inactive

**Q.** For `CCO[Si](OCC)(OCC)c1ccccc1`, which outcome is on record?
**A.** inactive

**Q.** With `CCN1C=CN(C)C1C` (stereo not given) as the molecule, how does the outcome read?
**A.** inactive

**Q.** Which outcome does the source give for `Cc1ncc(COP(=O)(O)O)c(C=O)c1O` here?
**A.** inactive

**Q.** For `CC(=O)N1C[C@H](O)C[C@H]1C(=O)O`, which outcome is on record?
**A.** inactive

**Q.** With `c1ccc2sc(SN3CCOCC3)nc2c1` as the molecule, how does the outcome read?
**A.** inactive

— PubChem BioAssay (Tox21)
